Consider 24 compounds from PubChem BioAssay (Tox21).

Inconclusive results are not listed. Values without a mark were called inactive. Activity calls are given as the source filed them. Calls follow the shape of the dose curve; as a rule, active = well fitted curve in the direction sought with a large enough effect in the repeat runs; inconclusive = weak or mixed curves; inactive = no such curve, though single readings can be large; an effect the other way counts as inactive or inconclusive.

Test [1] is described as follows: A CellTox Green Cytotoxicity Assay to monitor cytotoxicity in HEK293 cells - 40 hour (AID 1224871). Also: nearly all actives have a fitted effect of over 45% in size. In outline:
(§1)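 Read-out: fluorescence of a cell-impermeant cyanine dye staining DNA of dead cells, proportional to cytotoxicity. HEK293, 600 cells/well with reagent, compound (23 nL DMSO) added after 5 h; reads at 0, 8, 16, 24, 32, 40 h.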

Test [2] is described as follows: qHTS RealTime-Glo MT Cell Viability Assay in HepG2 cells - 8 hour (AID 1224873). Also: nearly all actives have a fitted effect of over 55% in size. In outline:
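Real-time viability: cells seeded at 600 per well together with NanoLuc and cell-permeant prosubstrate, compounds added after 5 h incubation. Luminescence tracked at 0, 8, 16, 24, 32 and 40 h of exposure.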
(In general: qHTS replaces the single test concentration by a dilution series.)

Test [3] is described as follows: qHTS RealTime-Glo MT Cell Viability Assay in HEK293 cells - 40 hour (AID 1224874). Also: nearly all actives have a fitted effect of over 50% in size. Also: potency is read from the fitted curve at half-maximal effect. The conditions noted are these: RealTime-Glo luminescence; max response: hits give low values. In outline: (§2)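 Luminescence readout at each listed time point; HEK293, 600 cells/well, RealTime-Glo MT reagent added with cells; compounds pinned (23 nL in DMSO) after 5 h at 37 C; continuous culture at 37 C.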

The nature of test [4]: A CellTox Green Cytotoxicity Assay to monitor cytotoxicity in HEK293 cells - 24 hour (AID 1224875). Also: series mostly up to about 77 µM; nearly all actives have a fitted effect of over 45% in size. In outline:
as §1

A short description of test [5]: A CellTox Green Cytotoxicity Assay to monitor cytotoxicity in HepG2 cells - 16 hour (AID 1224876). Also: nearly all actives have a fitted effect of over 45% in size. Also: potency is read from the fitted curve at half-maximal effect. An outline of the steps: (§3)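 HepG2, 600 cells/well premixed w/ CellTox Green; 5 h settle, 37 C/5% CO2; pintool cpd add (DMSO); 37 C, 40 h; fluorescence read at 0, 8, 16, 24, 32, 40 h.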
Test [6] is described as follows: qHTS RealTime-Glo MT Cell Viability Assay in HepG2 cells - 32 hour (AID 1224877). Also: nearly all actives have a fitted effect of over 55% in size. In outline:
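HepG2 cells (600/well) were dispensed with RealTime-Glo reagents, incubated 5 h at 37 °C, then treated with compounds in DMSO for up to 40 h. Nonlytic NanoLuc luminescence reflecting viable cells was read at each stated time point.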

Test [7] is described as follows: A CellTox Green Cytotoxicity Assay to monitor cytotoxicity in HepG2 cells - 24 hour (AID 1224878). Also: nearly all actives have a fitted effect of over 45% in size. Also: potency is read from the fitted curve at half-maximal effect. In outline:
as §3

Test [8] can be described thus: A CellTox Green Cytotoxicity Assay to monitor cytotoxicity in HepG2 cells - 40 hour (AID 1224879). Also: nearly all actives have a fitted effect of over 40% in size. Also: potency is read from the fitted curve at half-maximal effect. An outline of the steps: as §3
Test [9] can be described thus: qHTS RealTime-Glo MT Cell Viability Assay in HEK293 cells - 0 hour (AID 1224880). In outline:
as §2

Test [10] is described as follows: qHTS RealTime-Glo MT Cell Viability Assay in HEK293 cells - 16 hour (AID 1224872). Also: top concentration of the series differs between compounds; nearly all actives have a fitted effect of over 50% in size. In outline:
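HEK293 cells seeded with NanoLuc/prosubstrate reagent, rested 5 h at 37 C, then dosed and kept at 37 C up to 40 h. Nonlytic real-time luminescence from viable cells read at 0, 8, 16, 24, 32 and 40 h.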
% is scaled to controls: 0 for no effect and ±100 for the full control effect.

Consider `CCCCCCCCCCOC(=O)c1ccccc1C(=O)OCCCCCCCC`, for which the Potency result in [1], in test [2], in [4], in [5], in test [6] and in test [7] was “inactive” in each case. Also, the Potency entry in test [8] and in test [9] was “inactive” each time. Besides, in test [3], the max response is 1.51%.
Consider `CC(C)Cn1cnc2c(N)nc3ccccc3c21`, for which the figures for the cytotoxicity increase in test [1], in [5] and in [8] were 1.7% [at 15.8 µM], -13.4% [at 15.8 µM] and -14.5% [at 15.8 µM], respectively. For the same compound, the viability change, negative = cytotoxic in test [2] is -0.187% [at 15.8 µM]. For the same compound, the activity change in test [4] was 3.75% [at 15.8 µM, hits give high values]. Besides, in [6], the activity change, negative = cytotoxic is -0.3% [at 15.8 µM]. In addition, the cytotoxicity in [7] is -13.9% [at 15.8 µM]. Moreover, in test [9], the activity change, negative = cytotoxicity was -0.941% [at 15.8 µM].
Regarding `S=C([S-])NCCNC(=S)[S-].S=C([S-])NCCNC(=S)[S-].[Mn+2].[Zn+2]`, the Potency entry in [1], in test [2], in test [4], in test [5], in test [6] and in test [7] was “inactive” in each case. The Potency entry in [8] and in [9] was “inactive” in each case.
Consider `C=C(C)c1cccc(C(=C)C)c1`, for which the Potency entry in test [1], in test [2], in test [4], in test [5], in [6] and in test [7] was “inactive” in each case. For the same compound, the Potency result in test [8] and in test [9] was “inactive” in each case. In addition, in test [3], the max response is -0.359%.
Take `[Cl][Pt-2]([Cl])([Cl])[Cl]`: the Potency entry in test [1], in [2], in test [4], in test [5], in test [6] and in [7] was “inactive” in each case. In addition, the Potency entry in test [8] and in test [9] was “inactive” throughout.
Regarding `CCCCCc1ccc(Cl)cc1`, the Potency result in test [1], in test [2], in test [4], in test [5], in test [6] and in [7] was “inactive” in each case. Besides, the Potency entry in test [8] and in [9] was “inactive” in each case. Besides, the Potency in [3] was 15.5 µM (active).
With `COC(=O)Nc1nc2ccc(C(=O)c3ccccc3)cc2[nH]1`, the Potency entry in test [1], in [2], in [4], in test [5], in test [6] and in [7] was “inactive” throughout. Besides, the Potency entry in test [9] was “inactive”. The results for the Potency in test [3] and in [8] were 0.477 µM (active) and 0.268 µM (active), respectively.
For `CN(C)CCN1CCN(c2cccc(Cl)c2)C1=O`, the Potency result in test [1], in test [2], in test [4], in [5], in test [6] and in test [7] was “inactive” throughout. Besides, the Potency result in test [8] and in test [9] was “inactive” in each case.
Take `COc1cccc(OC)c1C(=O)O`: the Potency result in test [10], in [2], in test [5], in test [6], in test [7] and in test [8] was “inactive” in each case. The Potency entry in test [9] was “inactive”. In addition, in test [3], the max response was 0.328%.
For the compound `C[Si](Cl)(c1ccccc1)c1ccccc1`, the Potency result in test [2], in test [4], in [5], in test [6], in test [7] and in [8] was “inactive” throughout. Besides, the Potency entry in [9] was “inactive”.
As to `COC1=C(OC)C(=O)C(CCCCCCCCCCO)=C(C)C1=O`, the Potency entry in test [1], in [4], in test [5], in [6], in [7] and in [8] was “inactive” each time. Further, the Potency entry in [9] is “inactive”. In addition, the Potency in test [3] is 5.35 µM (active).
`CN(C)[C@@H](CCOc1cccc2ccccc12)c1ccccc1`: in test [9], the Potency result was “inactive”.
On to `COc1cc(S(=O)(=O)O)c(C)cc1N=Nc1c(O)ccc2cc(S(=O)(=O)O)ccc12`, for which the Potency result in [1], in test [4], in [5], in test [7], in test [8] and in test [9] was “inactive” in each case. Besides, the max response in test [3] was -10.3%.
With `O=C(O)CN(CCN(CC(=O)O)CC(=O)O)CC(=O)O`, the activity change, negative = cytotoxicity in test [10] is 0.0628% [at 2.72 µM]; in test [9], 0.0989% [at 2.72 µM]. The viability change, negative = cytotoxic in test [2] was -13.2% [at 2.72 µM]. Moreover, the max response in test [3] is 7.27%. Also, the Potency in test [5] was 1.74 µM (active); in [7], 1.74 µM (active); in [8], 1.96 µM (active). Also, in test [6], the activity change, negative = cytotoxic is 4.09% [at 2.72 µM].
With `Cl[Si](Cl)(c1ccccc1)c1ccccc1`, the Potency result in test [2], in [5], in test [6], in [7], in [8] and in test [9] was “inactive” in each case. Moreover, in [3], the max response is -3.91%.
`C#C[C@]1(OC(C)=O)CC[C@H]2[C@@H]3CCC4=C[C@@H](OC(C)=O)CC[C@@H]4[C@H]3CC[C@@]21C`: the Potency entry in test [2], in test [4], in test [5], in test [6], in [7] and in [8] was “inactive” throughout. The Potency entry in test [9] is “inactive”. For the same compound, the Potency in [3] was 21.3 µM (active).
For `CC1(C)CCC[C@]2(C)[C@H]3CCO[C@]3(C)CC[C@@H]12`, the Potency entry in test [2], in test [5], in test [6], in test [7], in test [8] and in test [9] was “inactive” each time. Moreover, the max response in [3] is 4.7%.
As for `CCC(C)n1ncn(-c2ccc(N3CCN(c4ccc(OC[C@H]5CO[C@](Cn6cncn6)(c6ccc(Cl)cc6Cl)O5)cc4)CC3)cc2)c1=O` (stereo not given in full), the Potency entry in test [1], in test [2], in [4], in test [5], in test [7] and in test [8] was “inactive” in each case. For the same compound, the Potency entry in test [9] was “inactive”.
For the compound `Oc1cc(Cl)cc(Cl)c1Cl`, the Potency result in test [2], in [5], in test [6], in test [7], in test [8] and in test [9] was “inactive” each time.
In the case of `Cc1cc(=O)oc2cc(O)cc(O)c12`, the Potency result in test [10], in test [2], in [5], in test [6], in [7] and in [8] was “inactive” in each case. In addition, the Potency entry in test [9] was “inactive”. Further, the max response in test [3] was -8.17%.
Turning to `CCCCCC(C)OC(=O)COc1ccc(Cl)c2cccnc12` (stereo not given), the Potency result in [2], in test [4], in [5], in test [6] and in [9] was “inactive” each time. In [3], the max response was -19.2%.
For `Cc1ccc(O)c(O)c1`, the Potency result in test [2], in test [5], in test [6], in test [7] and in test [9] was “inactive” throughout.
In the case of `Cc1ccc(-c2ccccc2)cc1`, the Potency result in [10], in test [2], in test [4], in test [6] and in [9] was “inactive” in each case. Moreover, the Potency in test [5] was 49 µM (active); in [7], 43.6 µM (active); in test [8], 43.6 µM (active).
As for `COC(=O)C1=C(C)NC(C)=C(C(=O)OCCN2CCN(C(c3ccccc3)c3ccccc3)CC2)C1c1cccc([N+](=O)[O-])c1` (stereo not given), the Potency result in [1], in test [4], in [5], in test [7], in [8] and in [9] was “inactive” in each case.
